30 compounds from PubChem BioAssay (EPA / NIEHS) can be followed below.

Records with an inconclusive call do not appear. Calls of active or inactive are those of the source. Rule for the calls: active = hit-call score of the fitted dose curve at least 0.9, where 1 is the maximum; inconclusive = response in the unintended direction; inactive = score below 0.9.

human Phosphodiesterase 4A1 (PDE4A1), PDE4A (gene 5141), sequence (P27815 whole entry, looked up): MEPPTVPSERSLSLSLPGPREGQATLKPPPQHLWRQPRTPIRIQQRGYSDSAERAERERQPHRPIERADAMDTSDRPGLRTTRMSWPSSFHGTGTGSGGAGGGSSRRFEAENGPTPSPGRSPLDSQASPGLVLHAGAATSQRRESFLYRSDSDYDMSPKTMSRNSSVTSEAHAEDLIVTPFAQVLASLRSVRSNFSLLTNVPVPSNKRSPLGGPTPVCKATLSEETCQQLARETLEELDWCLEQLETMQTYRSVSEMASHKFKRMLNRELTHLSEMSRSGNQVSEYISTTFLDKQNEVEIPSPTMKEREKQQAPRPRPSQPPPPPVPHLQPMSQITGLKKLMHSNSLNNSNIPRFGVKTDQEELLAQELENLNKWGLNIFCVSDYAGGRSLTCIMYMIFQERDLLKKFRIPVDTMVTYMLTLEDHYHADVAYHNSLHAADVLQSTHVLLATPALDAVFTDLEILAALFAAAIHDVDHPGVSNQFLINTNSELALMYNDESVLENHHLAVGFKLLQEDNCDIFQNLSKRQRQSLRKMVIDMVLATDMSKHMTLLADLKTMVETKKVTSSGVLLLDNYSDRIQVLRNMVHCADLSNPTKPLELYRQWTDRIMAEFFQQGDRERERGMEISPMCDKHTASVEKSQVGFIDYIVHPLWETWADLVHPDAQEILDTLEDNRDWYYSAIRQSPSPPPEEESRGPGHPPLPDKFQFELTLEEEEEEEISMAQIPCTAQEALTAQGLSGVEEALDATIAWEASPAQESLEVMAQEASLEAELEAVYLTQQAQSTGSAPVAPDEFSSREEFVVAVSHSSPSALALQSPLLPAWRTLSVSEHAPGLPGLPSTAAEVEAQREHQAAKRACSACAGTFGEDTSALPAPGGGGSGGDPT
human Protein Tyrosine Phosphatase Non-receptor Type 1 (PTPN1), PTPN1 (gene 5770), sequence (P18031 whole entry, looked up): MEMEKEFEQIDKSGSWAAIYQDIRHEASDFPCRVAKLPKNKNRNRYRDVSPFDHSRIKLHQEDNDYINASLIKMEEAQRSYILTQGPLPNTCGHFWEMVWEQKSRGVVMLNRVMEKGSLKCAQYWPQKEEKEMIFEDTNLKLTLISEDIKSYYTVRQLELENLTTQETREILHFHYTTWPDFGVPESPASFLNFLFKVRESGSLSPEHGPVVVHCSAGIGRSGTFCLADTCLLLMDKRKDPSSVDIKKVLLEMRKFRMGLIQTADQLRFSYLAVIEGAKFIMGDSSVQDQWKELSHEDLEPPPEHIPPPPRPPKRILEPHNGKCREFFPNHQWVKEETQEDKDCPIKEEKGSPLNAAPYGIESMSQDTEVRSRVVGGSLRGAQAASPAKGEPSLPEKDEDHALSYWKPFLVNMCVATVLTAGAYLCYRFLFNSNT
Serine/threonine-protein phosphatase PP1-alpha catalytic subunit (Homo sapiens), sequence (P62136 whole entry, looked up): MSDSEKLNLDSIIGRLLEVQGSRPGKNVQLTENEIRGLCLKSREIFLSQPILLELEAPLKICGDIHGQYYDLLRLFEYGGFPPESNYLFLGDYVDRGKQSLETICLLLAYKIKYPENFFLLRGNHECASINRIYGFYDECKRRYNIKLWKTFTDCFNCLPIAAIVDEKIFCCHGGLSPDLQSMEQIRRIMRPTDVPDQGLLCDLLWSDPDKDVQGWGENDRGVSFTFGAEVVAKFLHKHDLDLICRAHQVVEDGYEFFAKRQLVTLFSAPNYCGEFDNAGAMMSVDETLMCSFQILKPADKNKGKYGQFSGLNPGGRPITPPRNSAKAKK
human Matrix Metalloproteinase-9 (MMP9), MMP9 (gene 4318), sequence (P14780 whole entry, looked up): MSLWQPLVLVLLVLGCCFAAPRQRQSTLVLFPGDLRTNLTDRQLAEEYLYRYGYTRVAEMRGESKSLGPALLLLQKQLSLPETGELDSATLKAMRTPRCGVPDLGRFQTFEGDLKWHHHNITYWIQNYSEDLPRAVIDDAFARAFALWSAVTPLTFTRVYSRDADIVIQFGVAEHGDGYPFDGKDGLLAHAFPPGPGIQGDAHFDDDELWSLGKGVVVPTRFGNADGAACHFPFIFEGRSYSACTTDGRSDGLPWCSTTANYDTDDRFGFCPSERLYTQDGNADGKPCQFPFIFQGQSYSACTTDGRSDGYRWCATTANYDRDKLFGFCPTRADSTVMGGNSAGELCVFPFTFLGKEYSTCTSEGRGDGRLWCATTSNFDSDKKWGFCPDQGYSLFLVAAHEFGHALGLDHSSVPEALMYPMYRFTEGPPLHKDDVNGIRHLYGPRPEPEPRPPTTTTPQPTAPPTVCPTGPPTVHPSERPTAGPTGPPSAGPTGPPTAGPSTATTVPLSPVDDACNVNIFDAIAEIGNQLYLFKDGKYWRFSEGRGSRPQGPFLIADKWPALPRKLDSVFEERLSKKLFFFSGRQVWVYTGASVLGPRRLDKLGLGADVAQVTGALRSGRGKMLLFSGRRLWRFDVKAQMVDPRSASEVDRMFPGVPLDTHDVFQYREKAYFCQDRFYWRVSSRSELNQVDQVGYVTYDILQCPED
human Phosphodiesterase 10 (PDE10), PDE10A (gene 10846), sequence (Q9Y233 whole entry, looked up): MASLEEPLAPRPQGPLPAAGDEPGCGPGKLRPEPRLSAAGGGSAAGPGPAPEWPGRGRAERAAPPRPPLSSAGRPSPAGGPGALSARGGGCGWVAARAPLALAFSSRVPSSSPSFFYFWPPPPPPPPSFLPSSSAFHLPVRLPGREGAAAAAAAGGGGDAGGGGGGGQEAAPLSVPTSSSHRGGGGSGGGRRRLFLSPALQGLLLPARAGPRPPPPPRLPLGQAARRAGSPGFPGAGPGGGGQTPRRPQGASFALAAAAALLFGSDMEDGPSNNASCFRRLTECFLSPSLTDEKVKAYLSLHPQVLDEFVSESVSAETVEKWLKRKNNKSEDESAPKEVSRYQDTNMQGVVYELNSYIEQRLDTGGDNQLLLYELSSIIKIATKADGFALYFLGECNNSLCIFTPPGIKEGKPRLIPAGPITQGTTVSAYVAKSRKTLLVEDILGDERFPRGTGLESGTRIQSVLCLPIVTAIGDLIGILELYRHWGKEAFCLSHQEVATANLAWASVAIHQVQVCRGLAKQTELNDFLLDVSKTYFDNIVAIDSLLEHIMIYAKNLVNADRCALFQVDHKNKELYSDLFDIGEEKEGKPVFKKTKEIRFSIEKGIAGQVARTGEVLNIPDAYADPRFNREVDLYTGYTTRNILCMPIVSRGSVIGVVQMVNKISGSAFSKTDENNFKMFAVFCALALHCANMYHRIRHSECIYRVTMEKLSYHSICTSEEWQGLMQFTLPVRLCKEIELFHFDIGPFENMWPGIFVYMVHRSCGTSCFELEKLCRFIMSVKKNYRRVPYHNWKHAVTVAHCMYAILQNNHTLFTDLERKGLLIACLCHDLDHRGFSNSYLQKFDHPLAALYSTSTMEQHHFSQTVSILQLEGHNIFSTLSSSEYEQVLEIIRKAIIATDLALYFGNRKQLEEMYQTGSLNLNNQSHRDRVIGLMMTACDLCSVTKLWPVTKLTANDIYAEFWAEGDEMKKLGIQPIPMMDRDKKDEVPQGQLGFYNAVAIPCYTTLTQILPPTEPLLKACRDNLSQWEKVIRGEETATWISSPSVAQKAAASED
Tyrosine-protein phosphatase non-receptor type 11 (Homo sapiens), sequence (Q06124 whole entry, looked up): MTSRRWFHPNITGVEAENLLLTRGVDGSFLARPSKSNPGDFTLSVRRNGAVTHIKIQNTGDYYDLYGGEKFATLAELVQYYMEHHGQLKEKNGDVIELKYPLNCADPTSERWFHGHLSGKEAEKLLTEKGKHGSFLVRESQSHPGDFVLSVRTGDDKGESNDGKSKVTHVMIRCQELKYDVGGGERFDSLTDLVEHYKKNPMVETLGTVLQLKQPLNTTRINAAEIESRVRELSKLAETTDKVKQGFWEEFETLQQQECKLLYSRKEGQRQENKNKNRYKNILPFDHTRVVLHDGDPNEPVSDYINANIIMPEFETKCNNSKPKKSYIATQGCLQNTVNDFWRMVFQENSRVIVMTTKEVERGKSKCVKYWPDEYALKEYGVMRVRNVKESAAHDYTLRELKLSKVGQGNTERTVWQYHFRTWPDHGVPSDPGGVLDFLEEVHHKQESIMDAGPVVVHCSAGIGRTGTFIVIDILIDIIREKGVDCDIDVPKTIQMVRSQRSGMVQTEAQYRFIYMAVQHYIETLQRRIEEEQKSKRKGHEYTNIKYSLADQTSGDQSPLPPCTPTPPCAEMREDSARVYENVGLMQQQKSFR

One assay has as its target human Mitogen- and Stress-activated Protein Kinase-1 (Msk1), RPS6KA5 (gene 9252) (UniProt O75582). Nature of the assay: NVS_ENZ_hMsk1: NovaScreen (NVS) Enzymatic Assay for human Mitogen- and Stress-activated Protein Kinase-1 (Msk1) (AID 2283187). On the procedure:
NVS_ENZ_hMsk1 is a biochemical, single-readout assay that uses extracted gene-proteins in a cell-free assay. Measurements were taken 1 hour after chemical dosing in a 384-well plate.NVS_ENZ_hMsk1 is one of one assay component(s) measured or calculated from the NVS_ENZ_hMsk1 assay. It is designed to make measurements of enzyme activity, a form of enzyme reporter, as detected with fluorescence intensity signals by Fluorescence and electrophoretic mobility shift technology.Data from the assay component NVS_ENZ_hMsk1 was analyzed into 1 assay endpoint. This assay endpoint, NVS_ENZ_hMsk1, was analyzed in the positive analysis fitting direction relative to DMSO as the negative control and baseline of activity. Using a type of enzyme reporter, loss-of-signal activity can be used to understand changes in the enzymatic activity as they relate to the gene RPS6KA5. Furthermore, this assay endpoint can be referred to as a primary readout, because this assay has produced multiple assay endpoints where this one serves a enzymatic activity function. To generalize the intended target to other relatable targets, this assay endpoint is annotated to the kinase intended target family, where the subfamily is serine/threonine kinase.
Binding assays used specific radioligands (tritiated, iodinated) with non-radioactive competitive displacement ligands in agonist or antagonist protocols (as indicated) and various reference compounds and inhibitors to titrate specific binding to receptors and transporters. Most enzyme assays (CYPs, kinases, phosphatases, proteases, HDACs) used recombinant protein and specific substrates (fluorescence mostly, some colorimetric and radioactive) and inhibitors, followed by a biochemical separation of substrate and product. All assays for the biochemical HTS were initially run in duplicate at a single concentration (10 uM for CYP450 assays and 25 uM for all others). […]
Turning to `O=C(O)C(F)(F)C(F)(F)C(F)(F)C(F)(F)C(F)(F)C(F)(F)C(F)(F)C(F)(F)F`, the outcome was inactive.

As to `CCSC(=O)N(CC)C1CCCCC1`, the outcome was inactive.

As for `CC1=C2C[C@H]3[C@@H](CC=C4C[C@@H](O)CC[C@@]43C)[C@@H]2CC[C@]12O[C@@H]1C[C@H](C)CN[C@H]1[C@H]2C`, the half-maximal activity concentration (AC50) (in general, the midpoint of the concentration-response curve, whichever way the signal moves) was 19 µM (active).

In the next assay the target is human p21 Activated Kinase 4 (PAK4), PAK4 (gene 10298) (UniProt O96013). In words: NVS_ENZ_hPAK4: NovaScreen (NVS) Enzymatic Assay for human p21 Activated Kinase 4 (PAK4) (AID 2283189). The procedure, abridged: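 Extracted PAK4 enzyme activity read by fluorescence with mobility-shift separation 1 h after chemical addition. Duplicate single-concentration screen at 25 uM, DMSO as negative control.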
human p21 Activated Kinase 4 (PAK4), PAK4 (gene 10298), sequence (O96013 whole entry, looked up): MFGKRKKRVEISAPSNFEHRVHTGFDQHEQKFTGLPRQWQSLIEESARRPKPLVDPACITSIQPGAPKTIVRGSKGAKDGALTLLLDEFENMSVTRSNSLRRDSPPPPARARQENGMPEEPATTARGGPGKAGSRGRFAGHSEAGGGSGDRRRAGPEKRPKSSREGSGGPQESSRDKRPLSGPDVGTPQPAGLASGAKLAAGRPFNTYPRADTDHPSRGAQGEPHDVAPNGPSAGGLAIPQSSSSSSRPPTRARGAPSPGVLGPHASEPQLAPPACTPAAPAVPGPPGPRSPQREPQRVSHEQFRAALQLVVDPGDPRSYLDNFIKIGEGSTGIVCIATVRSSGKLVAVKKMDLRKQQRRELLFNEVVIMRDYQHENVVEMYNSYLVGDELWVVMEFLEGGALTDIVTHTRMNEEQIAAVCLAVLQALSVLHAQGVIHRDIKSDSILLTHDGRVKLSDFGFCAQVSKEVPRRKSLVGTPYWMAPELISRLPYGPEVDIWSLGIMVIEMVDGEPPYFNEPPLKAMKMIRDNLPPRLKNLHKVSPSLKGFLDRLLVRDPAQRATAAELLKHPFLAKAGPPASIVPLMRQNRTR
In the case of `ClC1=C(Cl)[C@]2(Cl)[C@@H]3[C@H]4C[C@H]([C@@H]5O[C@H]45)[C@@H]3[C@@]1(Cl)C2(Cl)Cl`, the result was inactive.

With `CN(C)CCO`, the compound was classed as inactive.

In the case of `CC1=C2C[C@H]3[C@@H](CC=C4C[C@@H](O)CC[C@@]43C)[C@@H]2CC[C@]12O[C@@H]1C[C@H](C)CN[C@H]1[C@H]2C`, the compound was classed as inactive.

The next assay concerns the target human Matrix Metalloproteinase-9 (MMP9), MMP9 (gene 4318) (UniProt P14780). Nature of the assay: NVS_ENZ_hMMP9: NovaScreen (NVS) Enzymatic Assay for human Matrix Metalloproteinase-9 (MMP9) (AID 2283190).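 Note: cell-free recombinant MMP9 protease activity read by fluorescent substrate signal; active means inhibition seen as loss of fluorescence signal versus DMSO.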 The procedure, abridged: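 Cell-free fluorescence-intensity enzyme activity assay using extracted protein, read 1 h after dosing. Loss of signal versus DMSO baseline indicates inhibition; primary screen in duplicate at 25 uM, actives followed up in concentration series.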
For `CCCCCCCCCc1ccc(O)cc1`, the call was inactive.

As for `CC(C)C(=O)OCC(C)(C)C(OC(=O)C(C)C)C(C)C` (stereo unspecified), the outcome was inactive.

Turning to `CO/C=C(/C(=O)OC)c1ccccc1COc1cccc(C(F)(F)F)n1`, the result was inactive.

As to `Sc1ccccc1`, the concentration at half-maximal activity (AC50) was 4.12 µM (active).

For another assay, the target named is human Phosphodiesterase 4A1 (PDE4A1), PDE4A (gene 5141) (UniProt P27815). In words: NVS_ENZ_hPDE4A1: NovaScreen (NVS) Enzymatic Assay for human Phosphodiesterase 4A1 (PDE4A1) (AID 2283191). The essentials:
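Fluorescent substrate turnover by recombinant PDE4A1 read after 1 h by mobility-shift separation. Primary duplicate screen at 25 uM; hits retested in concentration series with a 50 uM maximum, relative to DMSO.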
For the compound `Cc1cc2c3c(c1)C(c1ccccc1)=N[C@@H](NC(=O)c1ccncc1)C(=O)N3CC2`, the half-maximal activity concentration (AC50) was 1.36 µM (active).

As for `CCCN(CCC)N=O`, the compound was classed as inactive.

Regarding `O=S(=O)(O)C(F)(F)C(F)(F)C(F)(F)C(F)(F)C(F)(F)C(F)(F)F`, the call was inactive.

On to `CCNc1nc(NC(C)C)nc(SC)n1`, for which the half-maximal activity concentration (AC50) is 2.15 µM (active).

On to `CC1=C2C[C@H]3[C@@H](CC=C4C[C@@H](O)CC[C@@]43C)[C@@H]2CC[C@]12O[C@@H]1C[C@H](C)CN[C@H]1[C@H]2C`, for which the result was inactive.

In a further assay the target is human Phosphodiesterase 5 (PDE5), PDE5A (gene 8654) (UniProt O76074). Nature of the assay: NVS_ENZ_hPDE5: NovaScreen (NVS) Enzymatic Assay for human Phosphodiesterase 5 (PDE5) (AID 2283194). The essentials:
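Screening began in duplicate at 25 uM, with actives taken into concentration-response. Enzyme activity of recombinant PDE5 toward its substrate was measured at 1 h by fluorescence mobility-shift detection, relative to DMSO controls.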
Regarding `O=C(O)C(F)(F)C(F)(F)C(F)(F)C(F)(F)C(F)(F)C(F)(F)C(F)(F)C(F)(F)F`, the outcome was inactive.

Take `N#Cc1ccc(N(CC(N)=O)CC(F)(F)F)cc1C(F)(F)F`: the compound was classed as inactive.

Regarding `Cc1cc2c3c(c1)C(c1ccccc1)=N[C@@H](NC(=O)c1ccncc1)C(=O)N3CC2`, the AC50 was 3.87 µM (active).

`CCCN(CCC)N=O`: the compound was called inactive.

Consider `CC(C)C(=O)OCC(C)(C)C(OC(=O)C(C)C)C(C)C` (stereo unspecified), for which the compound was classed as inactive.

For `ClC(Cl)=C(c1ccc(Cl)cc1)c1ccc(Cl)cc1`, the outcome was inactive.

As for `CCC(C)(c1ccc(O)cc1)c1ccc(O)cc1`, the call was inactive.

For the compound `Oc1c(Cl)c(Cl)c(Cl)c(Cl)c1Cl`, the result was inactive.

In the case of `O=S(=O)(O)C(F)(F)C(F)(F)C(F)(F)C(F)(F)C(F)(F)C(F)(F)F`, the call was inactive.

With `CCNc1nc(NC(C)C)nc(SC)n1`, the concentration at half-maximal activity (AC50) is 17.4 µM (active).

`Cc1ccc(O)c(C)c1`: the AC50 was 37.4 µM (active).

On to `C[C@]12CCC(=O)C=C1CC[C@@H]1[C@@H]2CC[C@]2(C)C(=O)CC[C@@H]12`, for which the AC50 was 12.3 µM (active).

The next assay concerns the target human Phosphodiesterase 10 (PDE10), PDE10A (gene 10846) (UniProt Q9Y233). In words: NVS_ENZ_hPDE10: NovaScreen (NVS) Enzymatic Assay for human Phosphodiesterase 10 (PDE10) (AID 2283195). The procedure, abridged:
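Fluorescence readout after mobility-shift separation of substrate and product, 1 h reaction with recombinant human enzyme. Single-concentration duplicates at 25 uM, then concentration-response up to 50 uM for chemicals reaching threshold; DMSO baseline.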
As for `Cc1cc2c3c(c1)C(c1ccccc1)=N[C@@H](NC(=O)c1ccncc1)C(=O)N3CC2`, the concentration at half-maximal activity (AC50) was 5.66 µM (active).

As for `CC(C)C(=O)OCC(C)(C)C(OC(=O)C(C)C)C(C)C` (stereo unspecified), the call was inactive.

Take `O=S(=O)(O)C(F)(F)C(F)(F)C(F)(F)C(F)(F)C(F)(F)C(F)(F)F`: the compound was classed as inactive.

For the compound `O=C(O)C(F)(F)C(F)(F)C(F)(F)C(F)(F)C(F)(F)F`, the compound was classed as inactive.

As to `CC1=C2C[C@H]3[C@@H](CC=C4C[C@@H](O)CC[C@@]43C)[C@@H]2CC[C@]12O[C@@H]1C[C@H](C)CN[C@H]1[C@H]2C`, the outcome was inactive.

A further assay deals with human Protein Phosphatase, Mg2+/Mn2+ Dependent 1A (PPM1A), PPM1A (gene 5494) (UniProt P35813). In words: NVS_ENZ_hPPM1A: NovaScreen (NVS) Enzymatic Assay for human Protein Phosphatase, Mg2+/Mn2+ Dependent 1A (PPM1A) (AID 2283198). The essentials: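 Primary screen in duplicate at 25 uM, with actives then titrated to a maximum of 50 uM. Recombinant PPM1A dephosphorylation of fluorescent substrate measured at 1 h, with substrate and product separated by mobility shift; inhibition fitted against DMSO.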
human Protein Phosphatase, Mg2+/Mn2+ Dependent 1A (PPM1A), PPM1A (gene 5494), sequence (P35813 whole entry, looked up): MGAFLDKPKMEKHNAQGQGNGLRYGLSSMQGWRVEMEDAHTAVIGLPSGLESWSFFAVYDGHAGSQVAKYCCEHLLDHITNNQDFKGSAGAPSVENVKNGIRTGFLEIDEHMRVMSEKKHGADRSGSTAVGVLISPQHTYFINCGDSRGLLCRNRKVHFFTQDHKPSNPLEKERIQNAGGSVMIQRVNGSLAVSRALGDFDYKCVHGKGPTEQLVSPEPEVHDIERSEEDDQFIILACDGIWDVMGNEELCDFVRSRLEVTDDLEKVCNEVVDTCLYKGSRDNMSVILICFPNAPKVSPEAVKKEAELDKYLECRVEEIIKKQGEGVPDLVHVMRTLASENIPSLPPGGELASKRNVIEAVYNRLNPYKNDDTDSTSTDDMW
`C=CC(N)=O`: the compound was classed as inactive.

In the case of `Cc1cc2c3c(c1)C(c1ccccc1)=N[C@@H](NC(=O)c1ccncc1)C(=O)N3CC2`, the compound was called inactive.

In the case of `NS(=O)(=O)C(F)(F)C(F)(F)C(F)(F)C(F)(F)C(F)(F)C(F)(F)C(F)(F)C(F)(F)F`, the result was inactive.

On to `Clc1ccc(C(c2ccccc2Cl)C(Cl)(Cl)Cl)cc1` (stereo unspecified), for which the call was inactive.

In the case of `CCC(C)c1cc([N+](=O)[O-])cc([N+](=O)[O-])c1O` (stereo unspecified), the result was inactive.

Another assay has as its target Serine/threonine-protein phosphatase PP1-alpha catalytic subunit (Homo sapiens) (UniProt P62136). In words: NVS_ENZ_hPPP1CA: NovaScreen (NVS) Enzymatic Assay for human Protein Phosphatase 1 Aatalytic subunit Alpha (PPP1CA) (AID 2283200). The procedure, abridged:
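Chemicals were first screened in duplicate at 25 uM, and those passing threshold (e.g. 30% inhibition) were run as concentration series to 50 uM. Cell-free recombinant protein, 1.33 h read, fluorescent substrate/product mobility-shift detection, normalised to DMSO.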
On to `O=C(O)C(F)(F)C(F)(F)C(F)(F)C(F)(F)C(F)(F)C(F)(F)C(F)(F)C(F)(F)C(F)(F)F`, for which the AC50 was 43.3 µM (active).

For `Cc1cc(-c2ccc(N)c(C)c2)ccc1N`, the call was inactive.

For `CC(C)C(=O)OCC(C)(C)C(OC(=O)C(C)C)C(C)C` (stereo unspecified), the outcome was inactive.

Turning to `Clc1ccc(C(c2ccccc2Cl)C(Cl)(Cl)Cl)cc1` (stereo unspecified), the result was inactive.

For the compound `Cc1cccc([N+](=O)[O-])c1`, the outcome was inactive.

`ClC1=C(Cl)[C@]2(Cl)[C@@H]3[C@@H](Cl)[C@H]4O[C@H]4[C@@H]3C1(Cl)C2(Cl)Cl`: the outcome was inactive.

A further assay concerns the target human Protein Tyrosine Phosphatase Non-receptor Type 1 (PTPN1), PTPN1 (gene 5770) (UniProt P18031). In words: NVS_ENZ_hPTPN1: NovaScreen (NVS) Enzymatic Assay for human Protein Tyrosine Phosphatase Non-receptor Type 1 (PTPN1) (AID 2283201). The procedure, abridged:
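Chemicals were first tested in duplicate at 25 uM, and those passing threshold went on to singleton concentration series topping at 50 uM. Recombinant enzyme, specific substrate, product separated by mobility shift, fluorescence read at 1.33 h; activity loss relative to DMSO.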
In the case of `O=C(O)C(F)(F)C(F)(F)C(F)(F)C(F)(F)C(F)(F)C(F)(F)C(F)(F)C(F)(F)F`, the outcome was inactive.

Turning to `Oc1ccc(C(c2ccc(O)cc2)(C(F)(F)F)C(F)(F)F)cc1`, the outcome was inactive.

Turning to `O=C(O)C(F)(F)C(F)(F)C(F)(F)C(F)(F)C(F)(F)F`, the compound was classed as inactive.

In the case of `CC1=C2C[C@H]3[C@@H](CC=C4C[C@@H](O)CC[C@@]43C)[C@@H]2CC[C@]12O[C@@H]1C[C@H](C)CN[C@H]1[C@H]2C`, the call was inactive.

In the case of `CCOCCOC(C)=O`, the compound was classed as inactive.

Another assay concerns the target Tyrosine-protein phosphatase non-receptor type 11 (Homo sapiens) (UniProt Q06124). In words: NVS_ENZ_hPTPN11: NovaScreen (NVS) Enzymatic Assay for human Protein Tyrosine Phosphatase Non-receptor Type 11 (PTPN11) (AID 2283202). The procedure, abridged:
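Compounds first tested in duplicate at 25 uM; those reaching ~30% inhibition rerun in singleton concentration-response, top 50 uM. Phosphatase activity measured after 0.5 h by fluorescence with mobility-shift separation, relative to DMSO.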
Turning to `Oc1ccc(C(c2ccc(O)cc2)(C(F)(F)F)C(F)(F)F)cc1`, the compound was called inactive.

With `O=C(O)C(F)(F)C(F)(F)C(F)(F)C(F)(F)C(F)(F)F`, the call was inactive.

As for `CC1=C2C[C@H]3[C@@H](CC=C4C[C@@H](O)CC[C@@]43C)[C@@H]2CC[C@]12O[C@@H]1C[C@H](C)CN[C@H]1[C@H]2C`, the outcome was inactive.
